From PubChem
Most compounds without a hit are left out; they make up all but 4.1% or so of the library.
DAX1 inh-1 = inhibits human nuclear receptor DAX1; P51843; HEK293 Gal4-DAX1 luciferase reporter, luminescence; inhibition, % at 6.75 µM; 340,000 compounds, 0.99% hits; AID 504766;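 active = inhibition above the mean over all tested compounds plus 3 SD, cut at about 4.2% in these data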;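 note: 0% = DAX1-transfected cells with DMSO and 100% = empty-vector control cells with DMSO; inhibition shows as a rise in luminescence from relieved DAX1 repression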
Target sequence (P51843 207-470 limits assumed): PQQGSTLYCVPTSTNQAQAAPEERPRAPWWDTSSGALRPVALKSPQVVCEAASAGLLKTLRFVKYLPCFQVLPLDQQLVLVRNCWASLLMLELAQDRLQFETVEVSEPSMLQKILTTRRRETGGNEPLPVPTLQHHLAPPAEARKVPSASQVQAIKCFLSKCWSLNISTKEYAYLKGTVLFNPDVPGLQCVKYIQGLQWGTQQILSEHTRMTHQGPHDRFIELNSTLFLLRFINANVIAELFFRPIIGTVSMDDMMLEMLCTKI
hcDAF-12 act = H. contortus DAF-12 activation, primary screen; HEK293 hcDAF-12 lit1-tk-luc reporter, luminescence; 0% DMSO, 100% Δ7-dafachronic acid; activation, % at 6.8 µM; 370,000 compounds, 1.4% hits; AID 652067;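 active = activation above the mean of all tested compounds plus 3 SD, cut at about 5.5% in these data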;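 note: 100% = response to 3 µM Δ7-dafachronic acid high control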
DAX1 inh-2 = inhibitors of DAX1 repression of SF-1 activated StAR promoter; HEK293T StAR-luciferase reporter, SF-1/DAX-1 repression relief; inhibition, % at 6.8 µM; 370,000 compounds, 1.1% hits;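 active = inhibition above the mean over all tested compounds plus 3 SD, cut at about 3.6% in these data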;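 note: 0% = DAX-1 cells with DMSO and 100% = cells lacking DAX-1 with DMSO; higher inhibition means more luminescence from relief of DAX-1 repression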
hgDAF12 agonist = hgDAF-12 agonism, primary luciferase screen | HEK293 GAL4-hgDAF12 UAS-luciferase reporter, agonist luminescence; normalized to butyrate control | activation, % at 6.8 µM | 370,000 compounds, 1.8% hits;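 active = activation above a cutoff set at the mean of all screened compounds plus 3 SD, cut at about 10% in these data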;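 note: 0% = DMSO wells and 100% = sodium butyrate wells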
ssDAF-12 act = activators of S. stercoralis DAF-12 nuclear receptor; HEK293 ssDAF-12/GRIP1 lit1-tk-luc reporter, luminescence; % of 3 µM dafachronic acid response; activation, % at 6.8 µM; 370,000 compounds, 1% hits; AID 652126;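 active = activation above the mean over all tested compounds plus 3 SD, cut at about 0.9% in these data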;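 note: 0% = DMSO-only wells and 100% = 3 µM delta7-dafachronic acid wells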
Numbers without * were called inactive; nt = no result shown.

SMILES	DAX1 inh-1	hcDAF-12 act	DAX1 inh-2	hgDAF12 agonist	ssDAF-12 act
Cc1c(O)ccc(C(=O)COc2ccc(F)cc2)c1O	2.6	1.4	1.0	11.7*	-0.9
C[C@H](O)[C@@H]1C(=O)N2CCc3c([nH]c4c(-c5ccccc5)cccc34)[C@@H]2C[C@@H]1N(C)C(=O)c1ccccc1F	nt	-0.6	-1.4	-0.4	-1.4
Cc1cc(C)c(C(=O)Nc2ccc3c(c2)OCCO3)c(C)c1	1.1	1.6	2.0	5.2	-0.7
COc1ccc(C2c3c(oc4ccccc4c3=O)C(=O)N2c2ccc(C)cn2)cc1OC (stereo unspecified)	5.0*	-0.8	1.1	-1.3	-0.6
c1cc2c(cc1Nc1nc(-c3ccc4c(c3)OCO4)cs1)OCCO2	1.4	-1.2	0.0	-0.4	-0.9
CC(C)OC(=O)NCN1C(=O)C2C3C=CC(C3)C2C1=O (stereo unspecified)	0.8	-1.5	0.0	11.1*	-0.3
CCCC(=O)Nc1ccc(C(=O)NN=C(C2CC2)C2CC2)cc1	4.5*	-2.1	-0.4	1.3	-1.1
CCn1c(SCC(=O)c2cc(OC)ccc2OC)nnc1-c1ccncc1	0.4	2.7	0.2	-3.5	-0.4
CCN(CC)C(=S)SCC(=O)Nc1ccc(F)cc1	0.2	-1.8	-1.2	-2.2	-1.4
COC(=O)c1ccc(NC(=O)Nc2cccc(F)c2)cc1	0.8	-0.9	0.2	11.4*	-0.4
COc1ccc(Cl)cc1C(=O)Nc1ccncc1	-1.9	-1.8	0.1	3.2	-1.4
Cn1c(=O)c2nc(-c3ccccc3)c(-c3ccccc3)nc2n(C)c1=O	4.5*	-0.1	-0.5	-0.6	-0.6
COc1ccc(/C=C(\C#N)C(=O)Nc2cc(S(=O)(=O)N3CCCCC3)ccc2N2CCCCC2)cc1	0.3	0.9	0.4	-2.1	-1.0
Cc1oc(C(=O)O)cc1COc1cccc2ccccc12	3.6	1.3	0.3	0.1	-0.7
CC(C)[C@H](NC(=O)c1ccccc1)C(=O)OCC(=O)NCc1ccc(F)cc1	5.4*	-0.2	-0.8	0.0	-1.2
CC(=O)N1CCN(C(=O)C2CCCN(C(=O)c3ccc4c(c3)NC(=O)CS4)C2)CC1 (stereo unspecified)	nt	-1.6	-0.1	-2.8	-1.1
O=C(Nc1nc(-c2ccccc2)cs1)Nc1ccc(F)cc1F	4.7*	-1.6	-2.4	4.7	-2.0
C=CCn1cccc(C(=O)Nc2ccc(N(C)C)cc2)c1=O	1.0	-0.8	0.8	10.6*	-0.4
O=C(/C(N=Nc1cccc(C(F)(F)F)c1)=C(/O)c1cccs1)C(F)(F)F	1.7	2.8	0.4	5.5	-0.3
CC(=O)NNc1nc(-c2ccc(NC(C)=O)cc2)cs1	-1.0	1.3	0.9	0.0	-1.3
COC(=O)C1CN(CC(C)C)CCS(=O)(=O)N1Cc1ccc(C(F)(F)F)cc1 (stereo unspecified)	nt	-2.0	-1.4	-6.4	-1.3
Cc1ccc(C2NNC(=O)C2NC(=O)c2ccccc2)cc1 (stereo unspecified)	4.5*	0.6	0.9	5.0	-0.6
CC1=C(C(=O)NC(C)CCc2ccccc2)C2(CCC(C)CC2)OC1=O (stereo unspecified)	5.1*	0.7	-0.1	-1.2	-1.0
CN(C)CCCN1C(=O)c2oc3ccc(F)cc3c(=O)c2C1c1cccnc1 (stereo unspecified)	0.9	0.4	0.9	11.3*	0.0
COC(=O)c1ccc2nc(C3CCCCC3)c(Cc3ccc(C)cc3)n2c1	nt	3.1	0.9	4.7	1.0*
SMILES	DAX1 inh-1	hcDAF-12 act	DAX1 inh-2	hgDAF12 agonist	ssDAF-12 act
Cc1ccc(NC(=O)CN2C(=O)C3C4C=CC(C4)C3C2=O)cc1S(=O)(=O)N(C)C (stereo unspecified)	0.8	-1.4	-0.8	-0.3	-0.6
CCn1c2ccccc2c2nnc(SCCN3CCOCC3)nc21	-1.4	-1.7	-0.5	0.6	-0.9
Cn1cc(/C=C2\SC(=S)N(NC(=O)c3ccccc3)C2=O)c2ccccc21	-0.4	3.9	-0.5	1.2	1.0*
COC(C(=O)NNC(=O)Cc1ccc(Cl)cc1)c1ccccc1 (stereo unspecified)	4.3*	-0.6	-0.5	-0.9	-1.0
COCOc1ccc(-c2ncc(OC)nc2NC(=O)c2ccsc2)cc1	nt	-1.3	-0.4	0.8	-0.9
NC(=N\N=Cc1ccco1)/C(N)=N/N=Cc1ccco1	3.8	1.7	0.8	1.3	-0.6
CCCOc1cccc(-c2nc3ccccc3c(=O)o2)c1	0.3	5.2	3.5	10.7*	0.0
N#C/C(=C\c1ccccc1)C(=O)Nc1ccccn1	1.4	-0.1	0.1	2.1	-0.9
O=C(c1ccccc1)c1ccc(N2CCCC2)cc1	0.6	2.0	1.8	11.8*	-0.2
CCOc1ccc2nc(NC(=O)Cn3c(C)csc3=O)sc2c1	0.4	0.2	3.4	1.2	-0.6
CN1CCN(CC(O)COc2ccccc2)CC1 (stereo unspecified)	1.7	5.2	0.5	13.0*	-0.2
c1cnc2ccc3ncccc3c2c1	5.0*	2.0	0.8	4.5	-1.2
O=C(CSc1nnc2c3ccccc3c3ccccc3c2n1)Nc1ccccc1F	0.1	5.8*	0.3	-0.3	-0.7
O=C(N[C@H](C(=O)N1CCC[C@H]1C(=O)NC1CCCC1)C1CCCCC1)C1CC1	nt	-1.0	-1.2	1.0	-1.1
O=C(Nc1ccc2c(c1)OCO2)Nc1ccc(F)cc1F	2.4	0.3	2.8	10.8*	-0.5
COc1cccc(NC(=O)C2=COCCO2)c1	2.6	4.0	3.7*	2.4	-0.7
CCN1C(Nc2ccccc2)=NC[C@@H]1CC(C)C	2.3	-0.9	-0.2	-0.1	-1.1
O=C(CN(C(=O)c1csnn1)c1ccccc1C(F)(F)F)NCc1ccccc1	-1.2	-0.8	-0.3	-0.1	-1.3
COc1ccc(NC(=O)CN(C)C(=O)Cc2c[nH]c3ccccc23)cc1	0.7	6.4*	1.2	0.2	0.4
O=C(O)C1CCCCC1C(=O)N1CCCC1 (stereo unspecified)	-0.1	0.1	0.6	2.1	1.5*
Cc1nc2cc(NC(=O)Nc3cccc([N+](=O)[O-])c3)ccc2n1C	3.8	2.2	2.5	11.2*	-0.7
COc1ccc(CNC(=O)c2cc(-c3ccccc3)c(N3CCOCC3)s2)cc1OC	nt	-4.8	-1.4	-0.1	-0.6
Cc1nc2ccc(Br)cc2c2c1CC(CO)O2 (stereo unspecified)	5.4*	-0.8	-0.4	-0.9	-1.8
O=C(Nc1cccc(Cl)c1)c1csc([C@H]2C[C@H](O)[C@@H](CO)O2)n1	nt	4.8	2.7	10.6*	-0.1
O=S1(=O)c2c(cccc2N2CC[C@H](O)C2)OCCCN1C1CC1	nt	0.1	-1.6	2.4	-0.6
O=C(CN1CCOc2ccccc21)NC1CCCCCCC1	4.8*	5.8*	-0.3	-0.7	0.8
O=C1c2nc3ccccn3c2C(=O)N1Cc1ccccc1	0.3	0.6	0.5	2.3	1.4*
Cc1cccc(/C=N/Nc2ccc3ccccc3n2)c1	-7.0	3.5	1.2	-1.7	-1.7
